High-throughput results as filed in PubChem.
Compounds with a hit are over-represented: about 7.5% of the library has one in this group of screens.
Vaccinia mCherry – qHTS for Stage-Specific Inhibitors of Vaccinia Orthopoxvirus: mCherry Reporter Primary qHTS; Vaccinia virus mCherry reporter infection, fluorescence; Potency, µM (highest dose often 36.5 µM), actives largely listed as inhibitors; 310,000 compounds, 0.63% hits; calls by dose curve; tested in A549 cells; further: nearly all actives have a fitted effect of over 35% in size
FMDV antiviral – High Throughput Screening for Foot and Mouth Disease Virus Antivirals; FMDV antiviral cell-based qHTS; Potency, µM (series often up to 57.9 µM), most hits filed as inhibitors; 410,000 compounds, 1.2% hits; AID 1159524, 2015; calls by dose curve; tested in HEK293T cells; further: read-out not given here; nearly all actives have a fitted effect of over 45% in size
HCV inh – qHTS Assay for Inhibitors of Hepatitis C Virus (HCV); AID 651820, 2012; 340,000 compounds, 3.4% hits; Huh7.5.1 HCVcc-Cre infection, luciferase reporter, 44 h; Potency, µM (titrated, usually from 41.8 µM), actives largely listed as inhibitors
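Antiviral activity was scored by luciferase reporter output from cells infected with HCVcc-Cre (~0.5 moi) in presence of compound, 44 h infection period, cells seeded 1,000/well 4 h prior.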
HCMV antiviral – qHTS Assay for inhibitors of the human cytomegalovirus (HCMV). HFF cells, HCMV-luciferase reporter, 72 h; hits give low values. activity change, negative = inhibition, % at 57.5 µM. 410,000 compounds, 4.5% hits; in the data active means activity change below about -60%; inconclusive means no clear call, values can overlap the other calls; inactive means above about -39%
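After 16 h attachment at 37C, HFF cells received test compound and HCMV-luciferase (1 PFU/cell); reporter luminescence read 72 h later, data normalized against buffer-only and known inhibitor Salinomycin.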
FBPA Giardia inh – qHTS Assay for Inhibitors of Fructose-1,6-bisphosphate Aldolase from Giardia Lamblia; AID 2451, 2010; Potency, µM (titrated, usually from 59.6 µM), most hits filed as inhibitors; purified Giardia FBPA; 290,000 compounds, 0.71% hits; further: nearly all actives have a fitted effect of over 55% in size
Target sequence (A8B2U2 whole entry, looked up): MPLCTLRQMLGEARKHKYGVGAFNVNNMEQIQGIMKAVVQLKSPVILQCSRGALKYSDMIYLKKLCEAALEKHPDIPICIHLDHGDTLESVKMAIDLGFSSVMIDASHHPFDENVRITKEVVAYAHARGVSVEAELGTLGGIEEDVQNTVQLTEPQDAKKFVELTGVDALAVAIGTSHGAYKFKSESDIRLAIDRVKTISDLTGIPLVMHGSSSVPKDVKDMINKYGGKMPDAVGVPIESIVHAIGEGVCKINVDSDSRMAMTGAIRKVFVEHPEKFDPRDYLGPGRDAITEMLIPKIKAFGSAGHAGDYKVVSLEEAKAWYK
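40 nM FBPA preincubated 10 min at RT with compound (up to 57.5 uM final), then substrate plus GAPDH/TPI/NAD/arsenate coupling and diaphorase/resazurin added. Fluorescence read after 20 min at RT, 525/598 nm.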
VACV Venus inh – qHTS for Stage-Specific Inhibitors of Vaccinia Orthopoxvirus: Venus Reporter Primary qHTS | 330,000 compounds, 0.46% hits | Potency, µM (highest dose often 36.5 µM), hits mostly inhibitors | Vaccinia virus Venus reporter expression, fluorescence; calls by dose curve; tested in A549 cells; further: nearly all actives have a fitted effect of over 30% in size
A number is an active result; i = inactive; ? = inconclusive; nt = not tested or not shown; + = active, no number; [ ] = dose if it differs, or a comment. Unless noted, the call rests on the fitted dose curve; in most records, active means well fitted curve in the direction sought with a large enough effect; inconclusive means small, poorly fitted or top-dose-only effect, or another doubt; inactive means no such curve, though single readings can be large; an effect the other way counts as inactive or inconclusive.

SMILES | Vaccinia mCherry | FMDV antiviral | HCV inh | HCMV antiviral | FBPA Giardia inh | VACV Venus inh
COc1cccc(C(O)c2nc(-c3cccc(CO)c3)cs2)c1 (centres undefined) | i | i | nt | i | nt | i
COc1ccc(CCC(=O)NCc2nc3cccnc3n2Cc2ccc(C)cc2)cc1 | i | i | nt | i | nt | i
COc1cccc(CNc2ncnc3cc(Cl)ccc23)c1 | nt | ? | 11.2µM | ? | i | nt
Cc1ccn2c(NC3CCCCC3)c(-c3cccc(SC4CCCCC4)c3)nc2c1 | ? | ? | ? | i | nt | ?
CC1CC2CCCC(O)=C2C(=O)O1 (centres undefined) | i | i | i | -61 | nt | i
COc1ccc(NC(=O)c2sc(SCc3ccccc3)nc2N)cc1 | i | i | i | i | i | i
c1ccc2c(NCC3CCCO3)nc(N3CCOCC3)nc2c1 (centres undefined) | nt | i | i | i | i | nt
CCOc1ccc(CCNC(=O)Cn2nc(C)n3c(cc4occc43)c2=O)cc1OCC | i | i | nt | i | nt | i
COC(CN(C)S(=O)(=O)c1cc2c3c(c1)CCC(=O)N3CCC2)OC | i[7.34 µM] | i | i | i | i | i[7.34 µM]
Cn1c(Oc2ccc(F)cc2)nc2c1c(=O)n(Cc1ccccc1Cl)c(=O)n2C | i | 18µM | nt | i | nt | i
Cc1nc2ccc(S(=O)(=O)N(C)CC(=O)Nc3ccc(C(C)C)cc3)cc2s1 | i | i | nt | -60 | nt | i
CCS(=O)(=O)N1CCc2cc(C(=O)Nc3cccc(C)c3C)ccc21 | i | i | nt | i | nt | i
O=C(Cn1cnc2onc(-c3ccc(F)cc3)c2c1=O)N1CCN(c2ccccc2F)CC1 | i | i | nt | i | nt | i
O=C(CN1CCCC1)Nc1ccccc1C(=O)c1ccccc1 | nt | i | i | i | i | nt
Cn1c(COc2ccccc2)nnc1SCCSc1nnc(COc2ccccc2)n1C | i | i | ? | -65 | i | i
COc1ccc(NC(=O)CCn2cnc3onc(-c4ccc(F)cc4)c3c2=O)cc1OC | ? | 10µM | nt | -72 | nt | ?
O=C(NCCCN1CCOCC1)c1onc(CSc2ccccc2)c1C(=O)NCCCN1CCOCC1 | i | i | i | -68 | nt | i
COc1ccccc1/C=C/C(=O)c1c2c(c(C)[nH]c1=O)CCCC2 | ? | ? | nt | -108.5 | i | 11.2µM
CC(/C=N/NC(=O)c1cc(-c2ccc(C)s2)[nH]n1)=C\c1ccccc1 | i | i | 5.6µM | i | i | ?
CCOC(=O)c1c(-c2ccccc2)csc1NC(=S)N(CC)CC | i | ? | ? | i | i | i
CCOc1ccc(S(=O)(=O)NCCC(=O)N2CC=C(c3ccccc3)CC2)cc1 | nt | ? | 22µM | ? | nt | nt
CCCCC(=O)N(C)c1c(CC)nc2c(OCC3CCCCC3)cccn12 | i | i | nt | -63.9 | nt | i
O=S(=O)(Nc1ccc(Cc2ccncc2)cc1)c1ccc(Br)cc1 | i | i | 10µM | -63 | nt | ?
CC(=O)c1c(C)[nH]c(C(=O)OCc2ccc([N+](=O)[O-])cc2)c1C | ? | i | 5.62µM | i | i | i
COc1ccccc1NC(=O)Nc1nc(CC(=O)N2CCN(c3ccccc3OC)CC2)cs1 | ? | 28.2µM | 10µM | i | nt | ?
SMILES | Vaccinia mCherry | FMDV antiviral | HCV inh | HCMV antiviral | FBPA Giardia inh | VACV Venus inh
COC(=O)C1=C(C(=O)OC)[C@@H]2N(C)c3ccc(OC)cc3[C@@]23C[C@@H](C(=O)OC)N(C(=O)NC2CCCCC2)C3=N1 | i | i | i | i | nt | i
O=C(O)c1cccc2c1Cc1cc([N+](=O)[O-])ccc1-2 | ? | i | i | -97 | nt | i
Cc1ccc(N(CCCCN2C(=O)c3ccccc3C2=O)C(=O)c2cccc([N+](=O)[O-])c2)cc1 | nt | i | i | i | i | nt
CCOc1cccc(CN2CCCC(N3CCN(c4cccc(Cl)c4)CC3)C2)c1O (centres undefined) | i | i | i | i | i | i
Cc1cccn2c(Nc3ccccc3)c(-c3cccs3)nc12 | i[7.34 µM] | i | nt | -61 | nt | i[7.34 µM]
COCC(=O)Nc1ccc2c(c1)[C@H]1C[C@@H](CC(=O)NCC3CC3)O[C@H](CO)[C@H]1O2 | nt | nt | nt | i | nt | nt
CC(OC(=O)CSc1ccccc1)C(=O)NC1CCCCC1C (centres undefined) | i | i | i | i | nt | i
CC(C)(C)c1ccc(-c2noc(CCC(=O)Nc3cccnc3)n2)cc1 | i | i | ? | -75 | i | i
CCc1nnc(NC(=O)c2cccc(C(=O)Nc3nnc(CC)s3)n2)s1 | i | ? | 1.1µM | -92 | i | i
